Rows were chosen to be rich in hits. Some 8.2% of all compounds tested hit in one or more screens of this group.
KB-3-1 tox = KB-3-1 parental cell cytotoxicity. AID 1347075. KB-3-1 viability, CellTiter-Glo ATP luminescence, 72 h. Potency, µM (top dose mostly 46.1 µM), hits mostly cytotoxic. actives 1.4% (n = 400,000); note: nearly all actives have a fitted effect of over 60% in size
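72 h, 37 °C compound treatment of KB-3-1 parental cells; CellTiter-Glo added, 10 min, luminescence read. Data corrected against DMSO-only plates and normalized before curve fitting.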
KB-V1 MDR tox = KB-V1 MDR subline cytotoxicity; KB-V1 MDR cells viability, CellTiter-Glo, 72 h; Potency, µM (top dose mostly 46.1 µM), usual class: cytotoxic; actives 3.4% (n = 400,000); AID 1347076; note: nearly all actives have a fitted effect of over 60% in size
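Readout: CellTiter-Glo luminescence, 10 min after addition. Cells: KB-V1 MDR subline, 72 h at 37 degrees C with compound. Analysis: corrected, normalized data fitted to concentration-effect curves.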
SW480 rerep = induces DNA re-replication in SW480 colon adenocarcinoma cells. Potency, µM (highest dose often 46.1 µM), usual class: activators. SW480 DNA re-replication, Hoechst DNA content imaging, 48 h. actives 1.8% (n = 340,000); note: nearly all actives have a fitted effect of over 55% in size
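Hoechst fluorescence of nuclei (405 nm excitation, 500-530 nm emission) measured by plate-scanning imager after 48 hr compound exposure at 37 C; re-replication scored as increased number of nuclei with elevated intensity.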
ELG1 repair inh = inhibitors of ELG1-dependent DNA repair in HEK293T cells; Potency, µM (top dose mostly 46.1 µM), hits mostly inhibitors; actives 2.3% (n = 330,000); AID 504467; HEK293T ELG1-luciferase reporter, luminescence, 16 h; DNA damage induced by 5-fluorouridine; note: nearly all actives have a fitted effect of over 55% in size
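Luminescence from the luciferase reporter, measured 30 min after ONE-Glo reagent at room temperature, was the read-out. Beforehand, 2,000 cells per well were exposed for 16 hr at 37 °C to 5-fluorouridine together with compound or vehicle.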
MCF10A rereplic = DNA re-replication induction in MCF 10a cells. MCF 10A DNA re-replication, Hoechst nuclear intensity, 48 h. actives 2.9% (n = 350,000). Potency, µM (titrated, usually from 46.1 µM), most hits filed as activators. AID 624296; note: nearly all actives have a fitted effect of over 50% in size
Hits are given with their value; [ ] = dose if it differs, or a comment. Calls come from the whole dose curve; as a rule, active = well fitted curve in the direction sought with a large enough effect; inconclusive = small, poorly fitted or top-dose-only effect, or another doubt; inactive = no such curve, though single readings can be large; an effect the other way counts as inactive or inconclusive.

What do the screens show for `O=C(CCc1nnc2ccc(N3CCC4(CC3)OCCO4)nn12)NCc1ccc(F)cc1`?
KB-3-1 tox: inactive; KB-V1 MDR tox: inactive; SW480 rerep: inactive; ELG1 repair inh: inactive; MCF10A rereplic: inactive

Results for O=C(Nc1cccc([N+](=O)[O-])c1)c1[nH]ncc1Cl ?
KB-3-1 tox: inactive; KB-V1 MDR tox: 23µM; SW480 rerep: inactive; ELG1 repair inh: inconclusive; MCF10A rereplic: inactive

What do the screens show for `CS(=O)(=O)N1CCc2cc(-c3csc(NC(=O)Cc4ccccc4)n3)ccc21`?
KB-3-1 tox: inconclusive; KB-V1 MDR tox: inactive; SW480 rerep: inactive; ELG1 repair inh: 18µM; MCF10A rereplic: inconclusive

How did CC(C)(C)Nc1c2ccccc2nc2ccccc12 do in these assays?
KB-3-1 tox: inactive; KB-V1 MDR tox: inactive; SW480 rerep: 23µM; ELG1 repair inh: inactive; MCF10A rereplic: 15µM

How did CCn1cc(C(=O)NCc2ccc3c(c2)OCO3)c(=O)c2cc(S(=O)(=O)N3CCOCC3)ccc21 do in these assays?
KB-3-1 tox: inactive; KB-V1 MDR tox: inactive; SW480 rerep: inactive; ELG1 repair inh: inconclusive; MCF10A rereplic: inactive

How did CCc1c(C)sc2nc3c(C(=O)N4CCOCC4)cc(C(=O)c4cc(F)ccc4O)cn3c(=O)c12 do in these assays?
KB-3-1 tox: inactive; KB-V1 MDR tox: inactive; SW480 rerep: inactive[1.84 µM]; ELG1 repair inh: inconclusive; MCF10A rereplic: inconclusive

How did O=S(=O)(c1ccc(C(F)(F)F)cc1)N1CCN(c2nc(-c3ccccc3)nc3ccccc23)CC1 do in these assays?
KB-3-1 tox: inactive; KB-V1 MDR tox: inactive

What do the screens show for `COc1cc(OC)c2c(-c3cccc(-c4ccc(C(F)(F)F)cc4)c3)cc(=O)oc2c1`?
KB-3-1 tox: inactive; KB-V1 MDR tox: inactive; SW480 rerep: inactive; ELG1 repair inh: inactive; MCF10A rereplic: inconclusive

Results for COc1ccc(-c2c(C#N)c(SCC(=O)Nc3ccc(C)cc3)nc(C)c2C(=O)Nc2ccccc2)cc1 ?
KB-3-1 tox: inactive; KB-V1 MDR tox: inactive

What do the screens show for `CCN(CC)c1ccc(/C=N/n2nnnc2N)c(O)c1`?
KB-3-1 tox: 16µM; KB-V1 MDR tox: inconclusive; SW480 rerep: inconclusive; ELG1 repair inh: inactive; MCF10A rereplic: inconclusive

Results for Cc1nonc1OCCNC(=O)C12CC3CC(CC(C3)C1)C2 ?
KB-3-1 tox: inactive; KB-V1 MDR tox: 23µM; SW480 rerep: inconclusive; ELG1 repair inh: inactive; MCF10A rereplic: inactive

Results for CCC(C)(C)n1nnnc1C(c1ccccc1F)N1CCN(C(=O)c2ccco2)CC1 (centres undefined) ?
KB-3-1 tox: inactive; KB-V1 MDR tox: inconclusive; SW480 rerep: inactive; ELG1 repair inh: inactive; MCF10A rereplic: inactive

Results for COc1ccc(CN(C)C(=O)/C=C/c2ccc(S(=O)(=O)N3CCCCCC3)cc2)cc1 ?
KB-3-1 tox: inconclusive; KB-V1 MDR tox: 3.3µM; SW480 rerep: inactive; ELG1 repair inh: inconclusive; MCF10A rereplic: inconclusive

What do the screens show for `CCN1c2ccccc2-c2nc(SCC(=O)NCc3ccccc3)ncc2S1(=O)=O`?
KB-3-1 tox: inactive; KB-V1 MDR tox: inactive

Results for Cc1cccc(-n2c3nc(=O)[nH]c(=O)c-3cc3cc([N+](=O)[O-])ccc32)c1 ?
KB-3-1 tox: inconclusive; KB-V1 MDR tox: 16µM; SW480 rerep: inconclusive; ELG1 repair inh: inactive; MCF10A rereplic: inconclusive

What do the screens show for `C=Cc1ccc(S(=O)(=O)O)cc1`?
SW480 rerep: inactive; MCF10A rereplic: inactive

Results for CCN1C(=O)[C@H]2[C@@H](c3ccc(-c4ccc(Cl)c(Cl)c4)cc3)N3CCCC[C@@]3(C(=O)OC)[C@H]2C1=O ?
KB-3-1 tox: inconclusive; KB-V1 MDR tox: inconclusive; SW480 rerep: inactive; ELG1 repair inh: inactive; MCF10A rereplic: inactive

How did O=C(Nc1ccc(F)cc1)c1sccc1SCc1cccc(C(F)(F)F)c1 do in these assays?
KB-3-1 tox: inactive; KB-V1 MDR tox: inconclusive; SW480 rerep: inactive; ELG1 repair inh: inactive; MCF10A rereplic: inconclusive

How did COC(=O)c1c(NC(=O)c2ccc(C)cc2)sc(Cc2ccccc2)c1C do in these assays?
KB-3-1 tox: inactive; KB-V1 MDR tox: inactive; SW480 rerep: inactive; ELG1 repair inh: inactive; MCF10A rereplic: inactive

What do the screens show for `CC(C)(C)OC(=O)C[C@@H]1C/C=C\C[C@@H](CC(=O)N(CCO)Cc2ccccc2)C(=O)N[C@@H](c2ccccc2)COC1=O`?
KB-3-1 tox: inactive; KB-V1 MDR tox: inactive; SW480 rerep: inactive; ELG1 repair inh: 15µM; MCF10A rereplic: inconclusive

Results for Cc1cc(NC(=O)c2cc(-c3ccncc3)nc3ccccc23)ccc1Br ?
KB-3-1 tox: inconclusive; KB-V1 MDR tox: 8.2µM; SW480 rerep: inactive; ELG1 repair inh: inconclusive; MCF10A rereplic: inconclusive

How did COc1cc(C(=O)O/N=C2\C=CC(=O)C=C2C)cc(OC)c1OC do in these assays?
KB-3-1 tox: inactive; KB-V1 MDR tox: inactive; SW480 rerep: inactive; ELG1 repair inh: inactive; MCF10A rereplic: inactive

How did COc1cccc(NC2=NC3(CCCCC3)N=C(N)N2)c1 do in these assays?
KB-3-1 tox: inactive; KB-V1 MDR tox: inactive; SW480 rerep: inactive; ELG1 repair inh: inactive; MCF10A rereplic: inactive

What do the screens show for `C[C@@H]1CN([C@H](C)CO)C(=O)c2cc(Br)cnc2O[C@H]1CN(C)Cc1cccnc1`?
KB-3-1 tox: inactive; KB-V1 MDR tox: inactive

How did N=c1c(S(=O)(=O)c2ccccc2)cc2c(=O)n3ccccc3nc2n1Cc1ccco1 do in these assays?
KB-3-1 tox: inactive; KB-V1 MDR tox: inactive; SW480 rerep: inactive; ELG1 repair inh: inconclusive; MCF10A rereplic: inactive

Results for COCCn1nnnc1C(c1ccccn1)N1CCN(c2cc(Cl)ccc2C)CC1 (centres undefined) ?
KB-3-1 tox: inactive; KB-V1 MDR tox: inactive; SW480 rerep: inactive; ELG1 repair inh: inactive; MCF10A rereplic: inactive

How did CC(=O)Nc1ccccc1OC1=N[S+](=O)([O-])c2ccccc21 do in these assays?
KB-3-1 tox: inconclusive; KB-V1 MDR tox: inactive

What do the screens show for `COc1ccc(-c2nnc(SCc3nnc(-c4ccc(Cl)cc4)o3)n2-c2ccccc2)cc1`?
KB-3-1 tox: inconclusive; KB-V1 MDR tox: 3.7µM; SW480 rerep: inconclusive; MCF10A rereplic: inconclusive

Results for CCc1cccc(N2C(=O)CSC23C(=O)N(Cc2ccccc2F)c2ccccc23)c1 (centres undefined) ?
KB-3-1 tox: 20.6µM; KB-V1 MDR tox: 14.6µM

Results for Fc1cccc2sc(Nc3nc4ccccc4s3)nc12 ?
KB-3-1 tox: inactive; KB-V1 MDR tox: 20.6µM; SW480 rerep: inactive; ELG1 repair inh: inconclusive; MCF10A rereplic: inconclusive

Results for Oc1ccc(CN2CCCc3ccccc32)c2cccnc12 ?
KB-3-1 tox: 23µM; KB-V1 MDR tox: inconclusive; SW480 rerep: inactive; ELG1 repair inh: inactive; MCF10A rereplic: inactive

Results for Cc1nn(-c2ccc(F)cc2)c(Cl)c1/C=C1\C(=O)Nc2ccccc21 ?
KB-3-1 tox: inconclusive; KB-V1 MDR tox: 13µM; SW480 rerep: inconclusive; ELG1 repair inh: inconclusive; MCF10A rereplic: 8.2µM
